Source: PubChem (Broad Institute)
HSF1 inhib: HSF1 inhibition; NIH3T3-HGL HSE-luciferase, MG132-induced, luminescence 8 h; stronger effect = lower value; activity change, negative = inhibition, % at 7.5 µM (by protocol); hit rate 0.77% among 300,000; AID 2098;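 active means more than half of replicate wells show activity change below -50%, luminescence cut by over half; inconclusive means some wells, but at most half, below -50%; inactive means no replicate well below -50%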;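 further: luciferase reports HSF-1 transcriptional activity via heat shock element; 0% = median of DMSO wells and -100% = zero luminescence signal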
HSF-1 act: increases HSF-1 driven luciferase reporter signal | NIH3T3-HGL HSF-1 luciferase reporter, MG132, 8 h; 100% = twice DMSO control signal | activation, % at 9 µM | hit rate 1.7% among 300,000;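 active means mean replicate activation of at least 50% with a set share of replicates each reaching 50%; inconclusive means only one of those two conditions met; inactive means mean below 50% and too few replicates reaching it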;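 further: 0% = median of the neutral control wells and 100% = twice that signal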
MITF TRPM1 HTS: activators of MITF-driven TRPM1 promoter activity in SK-MEL-5 cells. SK-MEL-5 TRPM1-promoter luciferase, 24 h; % of positive control, neutral wells = 0. activation, % at 12.5 µM. hit rate 0.75% among 300,000;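 active means mean activation of at least 80% with every replicate also reaching 80%; inconclusive means mean reaches 80% but some replicate falls short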;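 further: 0% = neutral control wells and 100% = parthenolide positive control wells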
Wnt bcat act: activates Wnt/beta-catenin signaling in a reporter cell assay; activator, plate reader; activation, % at 9.35 µM; hit rate 1.2% among 300,000; AID 743398; in the data active means activation above about 30%, passing the limit was not always enough; inconclusive means no clear call, values can overlap the other calls;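 further: 0% = neutral control wells and 100% = positive control wells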
esBAF inh: inhibitors of esBAF chromatin remodeling in mouse ES cells. reporter increase, % at 12.5 µM. hit rate 2% among 350,000. Bmi1-luciferase knock-in reporter, 24 h; 100% = twice the neutral-well signal. AID 602393; in the data active means activation above about 40%; inconclusive means no clear call, values can overlap the other calls;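 further: 0% = median of the plate's neutral control wells and 100% = double that signal; a rise in the Bmi1 reporter signal indicates esBAF inhibition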
An asterisk follows results filed as active; ? = inconclusive; nt = no result given. Most compounds without a hit are left out; they make up all but 3.8% or so of the library.

SMILES	HSF1 inhib	HSF-1 act	MITF TRPM1 HTS	Wnt bcat act	esBAF inh
CCn1c2ccccc2c2nc3cc(OC)c(OC)cc3nc21	17.9	2.2	nt	14.2	48.8*
CC(C)n1nnnc1SCC(=O)N1N=C(c2cccs2)CC1c1cccs1 (stereo unspecified)	nt	nt	59.8	4.6	71.1*
CCOC(=O)c1c(C)[nH]c(C(=O)Nc2ccc(NC(C)=O)cc2)c1C	-1.2	-9.9	-9.0	-1.6	nt
O=C(CSc1nnc2c(Cl)cc(C(F)(F)F)cn12)NCc1ccc(F)cc1	-1.6	19.7	8.4	-4.3	nt
CC(C)NC(=O)Nc1ccc2c(c1)CC(=O)N([C@@H](C)CO)C[C@H](C)[C@H](CN(C)Cc1ccc(C(=O)O)cc1)O2	nt	nt	nt	nt	-3.5
CC(Sc1nc2ccccc2c(=O)n1CC1CCCO1)C(=O)Nc1ccc(S(N)(=O)=O)cc1 (stereo unspecified)	25.0	55.8*	1.1	-3.4	-11.8
O=C(Nc1ccccc1Cl)c1ccc(-c2ccccn2)s1	38.5	67.7*	?	30.0	82.2*
COC(=O)C1CCN(C(=O)c2sc3nc(-c4ccc(F)cc4)cn3c2C)CC1	nt	nt	nt	nt	13.9
CCN(CC)S(=O)(=O)c1cc(C(=O)Nc2cc(C)on2)ccc1Cl	-60.6*	-69.7	4.4	-1.1	-1.9
COc1ccc(S(=O)(=O)N(C)C[C@@H]2Oc3ccc(NC(=O)Cn4cnnn4)cc3C(=O)N([C@H](C)CO)C[C@H]2C)cc1	nt	nt	nt	nt	-6.2
Cc1cc(N)n2nc(C)c(-c3ccccc3)c2n1	-3.5	8.7	-0.8	5.7	3.4
Cc1noc(C)c1NC(=O)Nc1ccc2c(c1)C(=O)N([C@H](C)CO)C[C@@H](C)[C@H](CN(C)Cc1ccc3c(c1)OCO3)O2	nt	nt	nt	nt	-5.8
C=CCOC(=O)/C(=C\c1cccc2ccccc12)NC(=O)c1ccccc1	16.5	35.2	26.1	nt	55.8*
Cc1ccc(NC(=O)c2cn(-c3cccc(C)n3)cn2)cc1	7.4	23.1	106.3*	nt	26.1
CCCNC(=O)N(C)C[C@@H]1Oc2ncc(-c3ccncc3)cc2C(=O)N([C@@H](C)CO)C[C@H]1C	nt	nt	nt	nt	-2.9
COc1ccc(-c2coc3cc(OC)ccc3c2=O)cc1	nt	nt	45.7	1.3	6.9
O=[N+]([O-])c1cccc(NC(=S)N2CCc3ccccc3C2)c1	15.7	45.9	13.6	4.6	57.9*
S=C(Nc1ccc(Cl)cc1)NC1CCCCC1	9.9	28.0	36.7	8.5	32.7
CCCNC(=O)N1C[C@H]2[C@@H](c3ccccc31)[C@H](CO)N2C(=O)C1CCOCC1	nt	nt	nt	nt	-3.3
C/C=C/C=C/C(=O)Nc1nccs1	20.3	36.4	30.6	2.6	nt
O=C(NNS(=O)(=O)c1ccccc1)C1CCN(S(=O)(=O)c2ccccc2)CC1	-6.8	-0.5	11.6	42.3*	2.3
N#Cc1c(-c2ccc(F)cc2)c2c([nH]c1=O)-c1ccccc1OC2	2.4	6.4	nt	-2.1	nt
Nn1c(SCc2c(F)cccc2F)nnc1-c1ccccn1	19.7	34.2	nt	43.0*	?
CCN(CC)S(=O)(=O)c1cccc(NC(=O)c2cc3ccccc3o2)c1	-6.2	-22.4	8.3	8.8	?
O=C(O)C(=O)/C(=C\c1cccc(Cl)c1)c1ccc2ccccc2n1	17.3	59.6*	22.8	39.6*	78.4*
SMILES	HSF1 inhib	HSF-1 act	MITF TRPM1 HTS	Wnt bcat act	esBAF inh
C[C@@H]1CN([C@@H](C)CO)C(=O)Cc2cc(NC(=O)Cc3cn(C)c4ccccc34)ccc2O[C@@H]1CN(C)S(C)(=O)=O	nt	nt	nt	nt	2.9
COCC#Cc1ccc2c(c1)O[C@@H](CN(C)C(=O)Nc1ccccc1F)[C@H](C)CN([C@@H](C)CO)S2(=O)=O	nt	nt	nt	nt	-1.9
CC(=O)/C(=N/Nc1ccc(Br)cc1)Sc1cccc2cccnc12	30.1	67.4*	-35.2	-0.6	nt
COc1cc(NC(=O)c2ccno2)cc(C(=O)Nc2cccc(C(F)(F)F)c2)c1	-0.7	-8.3	-1.9	-5.5	-4.3
C[C@H]1CN([C@@H](C)CO)C(=O)Cc2cc(NC(=O)Cc3ccccc3)ccc2O[C@@H]1CN(C)S(=O)(=O)c1ccc(F)cc1	nt	nt	nt	nt	6.7
COc1ccc(Cl)cc1NC(=O)c1cc(-c2ccccc2O)n[nH]1	-3.6	30.2	0.9	nt	nt
Cc1c(C(=O)NCc2cccnc2)sc2nc(-c3ccc(F)cc3)cn12	10.7	6.2	nt	-0.1	66.4*
COc1cc(C(=O)Nc2ccc(S(=O)(=O)N(C)c3ccccc3)cc2)cc(OC)c1OC	49.1	102.0*	-19.0	0.6	nt
O=C(Nc1cc(Cl)cc(Cl)c1)N[C@H]1CC[C@@H](CCNS(=O)(=O)c2cccc(F)c2)O[C@@H]1CO	nt	nt	nt	nt	4.0
C[C@H](CO)N1C[C@H](C)[C@@H](CN(C)C)Oc2cc(C#Cc3ccncc3)ccc2S1(=O)=O	nt	nt	nt	nt	3.6
CC(C)NC(=O)N(C)C[C@@H]1OCCCC[C@@H](C)Oc2ccc(NC(=O)NC3CCCCC3)cc2C(=O)N([C@@H](C)CO)C[C@H]1C	nt	nt	nt	nt	0.3
Cc1ccc(-c2noc(-c3ccccc3C(=O)N3CCN(C)CC3)n2)cc1	-7.7	-4.6	nt	-3.6	63.7*
O=C(Nc1ccc2cn[nH]c2c1)c1ccccc1F	26.3	39.7	35.9	24.2	nt
CC=Cc1ccc2n(c1=O)C[C@H]1[C@H](CO)[C@@H](C(=O)NCCC)N(C(=O)C3CCOCC3)[C@@H]21 (mixture of isomers)	nt	nt	nt	nt	-1.7
Clc1ccc(C=NN2CCCCCC2)c(Cl)c1	nt	nt	21.3	16.2	39.2
COc1ccccc1/C=C/c1ccc2cccc(O)c2n1	-5.7	17.6	5.3	27.1	67.0*
Cc1cc(C)n2nc(Nc3ccccc3)cc2n1	5.2	4.5	12.1	nt	33.3
Cn1c(C(=O)O)c(CC(=O)Nc2ccc3c(c2)OCCO3)c2ccccc21	-65.6*	-68.5	-3.0	-22.1	-50.8
COc1ccc(C(=O)COc2ccc(C)cc2NC(C)=O)cc1	5.3	38.4	nt	55.9*	nt
CCn1c(=O)cc(SCC(=O)N2CCN(C)CC2)c2ccccc21	32.6	63.2*	nt	5.1	-13.2
Cc1ccc(OCC(=O)N2CCc3ccccc3C2)c(Br)c1	59.0	76.1*	44.8	4.7	9.1
N#Cc1c2c(c(Nc3ccc(O)cc3)n3c1nc1ccccc13)CCC2	29.8	66.0*	-1.8	nt	-2.2
O=C(CSc1nnc(CCc2ccccc2)n1-c1ccc(Cl)cc1)c1ccccc1	-60.0*	-71.1	-2.0	14.6	nt
CC(C)CC#Cc1cnc2c(c1)C(=O)N([C@H](C)CO)C[C@@H](C)[C@H](CN(C)C(=O)Cc1ccncc1)O2	nt	nt	nt	nt	2.9
COc1ccc2nc(NC3=NCCC3)sc2c1	25.6	16.7	64.5	57.5*	57.5*
Cc1cc(=O)oc2cc(NC(=O)c3ccccc3Cl)ccc12	20.9	62.5*	98.2*	?	nt
